According to the supplement of paper PMC10849652:
The full data set covers some 8,800 targets. This sample favours those with a hit. About 0.5% of all pairs of compound and target were hits. Unmarked numbers belong to inactive results.

Tests used:
Experiment in all cases: log2 fold change, soluble protein after heating vs DMSO (PISA); higher = thermal stabilisation; K562 lysate, 10 uM; active = over 0.2 and 3.5 SD of the protein, either way, in both replicates (recomputed)
[1] = compound: CN1CC[C@H](c2c(O)cc(O)c3c(=O)cc(-c4ccccc4Cl)oc23)[C@H](O)C1 [alvocidib]
In short: (§1)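 Quantification was by TMTpro 16plex LC-MS/MS with equalised channel sums, applied to the supernatant after 21,000xg for 90 min. Samples were crude K562 extract at 1 mg/mL protein in PBS pH 7.4 with 1 mM MgCl2, treated with 10 μM compound for 30 min, heated for 3 min across 48°C-58°C, pooled and brought to 0.5% NP-40 at 4°C. Values are log-two fold changes in thermal stability relative to solvent controls, from duplicates.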

[2] = compound: CN1CCc2c(c3ccccc3n2Cc2ccc(C(=O)NO)cc2)C1 [Tubastatin A]
In short: as §1

[3] = compound: CNC(=O)C1=CC=CC=C1NC2=NC(=NC=C2Cl)NC3=C(C=C(C=C3)N4CCOCC4)OC
In short: as §1

[4] = compound: CNC(=O)c1ccc(Nc2ncc(C(F)(F)F)c(NCc3nccnc3N(C)S(C)(=O)=O)n2)cc1 [defactinib]
In short: as §1

[5] = compound: CNc1nc(-c2ccc3c(N)n[nH]c3c2)cc(N2C[C@@H](C(=O)NC3CCCCC3)CC[C@H]2C)n1
In short: as §1

[6] = compound: COC(=O)N[C@@H](C)CNc1nccc(-c2cn(C(C)C)nc2-c2cc(Cl)cc(NS(C)(=O)=O)c2F)n1 [encorafenib]
In short: as §1

[7] = compound: COC(=O)[C@H](CCSC)NC(=O)C1=C(C=C(C=C1)NC[C@H](CS)N)C2=CC=CC=C2
In short: as §1

[8] = compound: COc1cc(Nc2ncc3c(n2)-c2ccc(Cl)cc2C(c2c(F)cccc2OC)=NC3)ccc1C(=O)O [alisertib]
In short: as §1

[9] = compound: COc1cc2nc(-c3cc(F)ccc3O)nc(N[C@@H]3CNC[C@H]3C(C)(C)O)c2cc1OC
In short: as §1

[10] = compound: COc1cc2ncnc(Nc3ccc(F)c(Cl)c3)c2cc1OCCCN1CCOCC1 [gefitinib]
In short: as §1

[11] = compound: CS(=O)(=O)CCNCc1ccc(-c2ccc3ncnc(Nc4ccc(OCc5cccc(F)c5)c(Cl)c4)c3c2)o1 [lapatinib]
In short: as §1

[12] = compound: CS(=O)(=O)N1CCN(Cc2cc3nc(-c4cccc5[nH]ncc45)nc(N4CCOCC4)c3s2)CC1 [pictilisib]
In short: as §1

[13] = compound: C[C@@H](Oc1cc(-c2cnn(C3CCNCC3)c2)cnc1N)c1c(Cl)ccc(F)c1Cl [crizotinib]
In short: as §1

[14] = compound: C[C@H](C1=CC=C(C=C1)C(=O)NC2=C3C=CNC3=NC=C2)N
In short: as §1

[15] = compound: C[C@H](Nc1ncnc2nc[nH]c12)c1cc2cccc(Cl)c2c(=O)n1-c1ccccc1 [duvelisib]
In short: as §1

[16] = compound: Cc1cc(Nc2cc(CN3CCOCC3)c3nc(C)c(Cc4ccc(Cl)cc4F)n3n2)n[nH]1 [gandotinib]
In short: as §1

[17] = compound: Cc1cc(Nc2cc(N3CCN(C)CC3)nc(Sc3ccc(NC(=O)C4CC4)cc3)n2)n[nH]1 [tozasertib]
In short: as §1

[18] = compound: Cc1ccc(-n2nc(C(C)(C)C)cc2NC(=O)Nc2ccc(OCCN3CCOCC3)c3ccccc23)cc1 [doramapimod]
In short: as §1

[19] = compound: Cc1ccc(NC(=O)c2ccc(CN3CC[C@H](N(C)C)C3)c(C(F)(F)F)c2)cc1Nc1nccc(-c2cncnc2)n1 [bafetinib]
In short: as §1

[20] = compound: Cc1cccc(CC(=O)N2CCc3c2ccc(-c2cn(C)c4ncnc(N)c24)c3F)n1
In short: as §1

CFDP1 (UniProt Q9UEE9)
log2 fold change [1]: -0.104 | log2 fold change [2]: 0.057 | log2 fold change [3]: 0.042 | log2 fold change [4]: -0.01 | log2 fold change [5]: -0.051 | log2 fold change [6]: 0.005 | log2 fold change [7]: -0.021 | log2 fold change [8]: -0.013 | log2 fold change [9]: 0.015 | log2 fold change [10]: -0.005 | log2 fold change [11]: -0.018 | log2 fold change [12]: 0.008 | log2 fold change [13]: -0.052 | log2 fold change [14]: -0.288 (active) | log2 fold change [15]: 0.006 | log2 fold change [16]: 0.066 | log2 fold change [17]: -0.032 | log2 fold change [18]: 0.041 | log2 fold change [19]: 0.07 | log2 fold change [20]: 0.091

ATRIP (UniProt Q8WXE1)
log2 fold change [1]: 0.012 | log2 fold change [2]: -0.105 | log2 fold change [3]: -0.074 | log2 fold change [4]: -0.114 | log2 fold change [5]: -0.141 | log2 fold change [6]: 0.068 | log2 fold change [7]: -0.061 | log2 fold change [8]: 0.016 | log2 fold change [9]: 0.03 | log2 fold change [10]: 0.026 | log2 fold change [11]: -0.046 | log2 fold change [12]: 0.187 | log2 fold change [13]: 0.012 | log2 fold change [14]: -0.034 | log2 fold change [15]: -0.016 | log2 fold change [16]: -0.056 | log2 fold change [17]: 0.097 | log2 fold change [18]: 0.001 | log2 fold change [19]: -0.035 | log2 fold change [20]: 0.006

CCNK isoform 4 (UniProt O75909)
log2 fold change [1]: -0.094 | log2 fold change [2]: -0.004 | log2 fold change [3]: 0.01 | log2 fold change [4]: -0.011 | log2 fold change [5]: 0.009 | log2 fold change [6]: 0.017 | log2 fold change [7]: -0.035 | log2 fold change [8]: 0.071 | log2 fold change [9]: 0 | log2 fold change [10]: 0.046 | log2 fold change [11]: 0.001 | log2 fold change [12]: 0.013 | log2 fold change [13]: -0.008 | log2 fold change [14]: -0.213 (active) | log2 fold change [15]: 0.044 | log2 fold change [16]: 0.161 | log2 fold change [17]: -0.023 | log2 fold change [18]: 0.113 | log2 fold change [19]: -0.051 | log2 fold change [20]: 0.109

CDK13 (UniProt Q14004)
log2 fold change [1]: 0.287 (active) | log2 fold change [2]: -0.1 | log2 fold change [3]: -0.044 | log2 fold change [4]: 0.139 | log2 fold change [5]: -0.184 | log2 fold change [6]: -0.005 | log2 fold change [7]: -0.033 | log2 fold change [8]: 0.043 | log2 fold change [9]: 0.078 | log2 fold change [10]: 0.007 | log2 fold change [11]: -0.077 | log2 fold change [12]: 0.108 | log2 fold change [13]: 0.08 | log2 fold change [14]: 0.025 | log2 fold change [15]: -0.006 | log2 fold change [16]: -0.1 | log2 fold change [17]: 0.027 | log2 fold change [18]: 0.002 | log2 fold change [19]: 0.101 | log2 fold change [20]: -0.046

BCKDHB (UniProt P21953)
Chain of UniProt P21953 (P21953 whole entry, looked up): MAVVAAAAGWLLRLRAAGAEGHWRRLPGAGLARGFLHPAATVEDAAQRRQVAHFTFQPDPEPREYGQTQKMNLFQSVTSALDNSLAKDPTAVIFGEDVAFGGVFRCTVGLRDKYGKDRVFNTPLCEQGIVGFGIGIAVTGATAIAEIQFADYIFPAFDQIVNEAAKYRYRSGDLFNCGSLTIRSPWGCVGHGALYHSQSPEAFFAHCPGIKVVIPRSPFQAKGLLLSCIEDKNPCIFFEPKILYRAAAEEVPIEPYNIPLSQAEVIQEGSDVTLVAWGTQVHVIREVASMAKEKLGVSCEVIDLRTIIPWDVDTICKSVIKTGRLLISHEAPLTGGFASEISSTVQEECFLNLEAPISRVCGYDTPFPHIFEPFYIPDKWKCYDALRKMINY
log2 fold change [1]: 0.062 | log2 fold change [2]: 0.011 | log2 fold change [3]: 0.008 | log2 fold change [4]: -0.008 | log2 fold change [5]: -0.031 | log2 fold change [6]: -0.074 | log2 fold change [7]: 0.107 | log2 fold change [8]: -0.019 | log2 fold change [9]: -0.015 | log2 fold change [10]: -0.024 | log2 fold change [11]: 0.005 | log2 fold change [12]: -0.043 | log2 fold change [13]: -0.055 | log2 fold change [14]: 0.083 | log2 fold change [15]: 0.026 | log2 fold change [16]: 0.015 | log2 fold change [17]: 0.09 | log2 fold change [18]: 0.064 | log2 fold change [19]: -0.052 | log2 fold change [20]: -0.017

ATR (UniProt Q13535)
Chain of UniProt Q13535 (Q13535 whole entry, looked up): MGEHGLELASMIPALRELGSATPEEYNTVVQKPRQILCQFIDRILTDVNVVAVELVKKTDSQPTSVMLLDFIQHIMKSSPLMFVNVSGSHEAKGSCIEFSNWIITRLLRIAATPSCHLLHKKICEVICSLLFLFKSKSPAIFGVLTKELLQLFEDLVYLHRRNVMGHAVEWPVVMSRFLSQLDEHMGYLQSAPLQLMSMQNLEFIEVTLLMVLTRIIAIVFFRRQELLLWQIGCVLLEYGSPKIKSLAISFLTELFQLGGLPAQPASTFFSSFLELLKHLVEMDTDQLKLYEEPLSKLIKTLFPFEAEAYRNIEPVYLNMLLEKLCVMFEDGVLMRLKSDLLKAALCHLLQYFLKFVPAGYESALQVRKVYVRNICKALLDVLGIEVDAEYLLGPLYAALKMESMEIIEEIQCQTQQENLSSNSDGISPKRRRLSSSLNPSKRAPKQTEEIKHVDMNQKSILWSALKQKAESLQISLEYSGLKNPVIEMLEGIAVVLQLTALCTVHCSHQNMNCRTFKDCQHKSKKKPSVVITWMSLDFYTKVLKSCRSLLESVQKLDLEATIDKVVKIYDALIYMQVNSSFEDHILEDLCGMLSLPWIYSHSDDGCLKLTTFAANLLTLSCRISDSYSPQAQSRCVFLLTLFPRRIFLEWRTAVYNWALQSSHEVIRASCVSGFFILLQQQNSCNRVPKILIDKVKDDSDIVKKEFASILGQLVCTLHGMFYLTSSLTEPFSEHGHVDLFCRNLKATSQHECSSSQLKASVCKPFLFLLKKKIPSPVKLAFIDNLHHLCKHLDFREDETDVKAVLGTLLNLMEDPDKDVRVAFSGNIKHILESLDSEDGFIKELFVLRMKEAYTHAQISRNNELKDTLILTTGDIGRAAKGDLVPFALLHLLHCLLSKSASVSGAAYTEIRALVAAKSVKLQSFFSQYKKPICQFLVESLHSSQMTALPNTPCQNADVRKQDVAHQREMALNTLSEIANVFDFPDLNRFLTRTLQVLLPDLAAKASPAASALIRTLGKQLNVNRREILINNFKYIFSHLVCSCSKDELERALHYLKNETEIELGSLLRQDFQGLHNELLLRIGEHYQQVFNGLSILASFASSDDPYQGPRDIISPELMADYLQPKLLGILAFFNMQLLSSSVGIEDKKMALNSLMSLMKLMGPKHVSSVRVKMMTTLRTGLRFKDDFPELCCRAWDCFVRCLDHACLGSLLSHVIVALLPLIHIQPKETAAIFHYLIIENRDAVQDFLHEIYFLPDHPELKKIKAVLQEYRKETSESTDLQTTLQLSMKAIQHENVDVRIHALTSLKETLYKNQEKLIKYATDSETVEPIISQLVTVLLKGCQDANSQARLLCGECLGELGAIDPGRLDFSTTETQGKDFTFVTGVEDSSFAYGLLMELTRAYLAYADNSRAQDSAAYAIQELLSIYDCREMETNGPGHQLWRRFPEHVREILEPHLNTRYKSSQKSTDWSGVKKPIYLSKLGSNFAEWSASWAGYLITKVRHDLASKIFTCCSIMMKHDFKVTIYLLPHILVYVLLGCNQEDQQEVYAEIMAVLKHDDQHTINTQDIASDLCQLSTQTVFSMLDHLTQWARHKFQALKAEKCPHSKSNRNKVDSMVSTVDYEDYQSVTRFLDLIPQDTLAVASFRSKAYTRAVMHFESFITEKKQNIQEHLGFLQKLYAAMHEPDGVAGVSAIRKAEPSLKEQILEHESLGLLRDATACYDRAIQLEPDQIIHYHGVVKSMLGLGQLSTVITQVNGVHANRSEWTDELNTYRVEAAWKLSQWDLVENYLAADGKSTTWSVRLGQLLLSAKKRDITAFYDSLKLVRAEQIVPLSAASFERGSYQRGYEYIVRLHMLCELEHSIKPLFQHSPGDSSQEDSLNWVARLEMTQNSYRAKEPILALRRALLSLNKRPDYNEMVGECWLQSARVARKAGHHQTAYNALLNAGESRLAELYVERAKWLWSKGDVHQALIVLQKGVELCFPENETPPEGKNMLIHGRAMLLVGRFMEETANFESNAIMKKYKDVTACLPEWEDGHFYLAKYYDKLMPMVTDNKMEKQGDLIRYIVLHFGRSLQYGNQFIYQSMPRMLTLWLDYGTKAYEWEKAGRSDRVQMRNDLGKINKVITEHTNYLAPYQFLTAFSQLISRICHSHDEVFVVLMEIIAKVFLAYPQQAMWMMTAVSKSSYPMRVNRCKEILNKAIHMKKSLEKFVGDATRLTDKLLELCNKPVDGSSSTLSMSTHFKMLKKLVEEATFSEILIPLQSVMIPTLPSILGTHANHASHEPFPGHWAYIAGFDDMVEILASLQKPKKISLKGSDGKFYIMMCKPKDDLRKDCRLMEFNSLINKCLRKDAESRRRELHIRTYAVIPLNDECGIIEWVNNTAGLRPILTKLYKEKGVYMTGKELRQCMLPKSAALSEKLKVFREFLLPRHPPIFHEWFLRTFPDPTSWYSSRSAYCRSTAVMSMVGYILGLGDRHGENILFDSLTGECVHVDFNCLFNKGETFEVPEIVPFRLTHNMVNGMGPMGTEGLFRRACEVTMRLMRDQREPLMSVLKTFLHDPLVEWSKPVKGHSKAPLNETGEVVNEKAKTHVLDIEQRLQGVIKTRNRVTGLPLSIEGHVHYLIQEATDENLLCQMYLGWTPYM
log2 fold change [1]: -0.134 | log2 fold change [2]: -0.067 | log2 fold change [3]: 0.029 | log2 fold change [4]: -0.07 | log2 fold change [5]: -0.001 | log2 fold change [6]: 0.045 | log2 fold change [7]: -0.193 | log2 fold change [8]: 0.115 | log2 fold change [9]: 0.077 | log2 fold change [10]: 0.052 | log2 fold change [11]: -0.036 | log2 fold change [12]: 0.408 (active) | log2 fold change [13]: -0.1 | log2 fold change [14]: -0.158 | log2 fold change [15]: 0.032 | log2 fold change [16]: 0.117 | log2 fold change [17]: 0.044 | log2 fold change [18]: 0.068 | log2 fold change [19]: -0.033 | log2 fold change [20]: 0.161

CHCHD1 (UniProt Q96BP2)
log2 fold change [1]: 0.494 | log2 fold change [2]: 0.046 | log2 fold change [3]: 0.028 | log2 fold change [4]: -0.033 | log2 fold change [5]: 0.087 | log2 fold change [6]: -0.018 | log2 fold change [7]: -0.042 | log2 fold change [8]: 0.003 | log2 fold change [9]: 0.023 | log2 fold change [10]: 0.228 | log2 fold change [11]: 0.025 | log2 fold change [12]: 0.001 | log2 fold change [13]: -0.069 | log2 fold change [14]: 1.33 (active) | log2 fold change [15]: 0.052 | log2 fold change [16]: -0.314 | log2 fold change [17]: -0.016 | log2 fold change [18]: 0.039 | log2 fold change [19]: 0.003 | log2 fold change [20]: -0.35 (active)

CCNH (UniProt P51946)
Chain of UniProt P51946 (P51946 whole entry, looked up): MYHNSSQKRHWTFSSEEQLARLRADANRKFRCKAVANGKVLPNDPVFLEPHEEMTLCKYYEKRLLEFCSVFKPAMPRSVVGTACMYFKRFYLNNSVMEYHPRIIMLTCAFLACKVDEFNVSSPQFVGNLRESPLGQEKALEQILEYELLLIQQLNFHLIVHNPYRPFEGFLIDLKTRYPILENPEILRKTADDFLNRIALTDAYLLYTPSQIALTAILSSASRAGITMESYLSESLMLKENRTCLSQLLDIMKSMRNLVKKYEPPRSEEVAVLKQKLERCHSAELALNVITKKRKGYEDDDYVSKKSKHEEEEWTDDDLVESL
log2 fold change [1]: 0.006 | log2 fold change [2]: 0.016 | log2 fold change [3]: -0.015 | log2 fold change [4]: 0.026 | log2 fold change [5]: -0.018 | log2 fold change [6]: 0.033 | log2 fold change [7]: -0.047 | log2 fold change [8]: -0.005 | log2 fold change [9]: -0.007 | log2 fold change [10]: 0.024 | log2 fold change [11]: 0.005 | log2 fold change [12]: -0.012 | log2 fold change [13]: 0.012 | log2 fold change [14]: 0.026 | log2 fold change [15]: 0.072 | log2 fold change [16]: -0.002 | log2 fold change [17]: 0.013 | log2 fold change [18]: 0.037 | log2 fold change [19]: -0.022 | log2 fold change [20]: -0.023

CCDC25 (UniProt Q86WR0)
Chain of UniProt Q86WR0 (Q86WR0 whole entry, looked up): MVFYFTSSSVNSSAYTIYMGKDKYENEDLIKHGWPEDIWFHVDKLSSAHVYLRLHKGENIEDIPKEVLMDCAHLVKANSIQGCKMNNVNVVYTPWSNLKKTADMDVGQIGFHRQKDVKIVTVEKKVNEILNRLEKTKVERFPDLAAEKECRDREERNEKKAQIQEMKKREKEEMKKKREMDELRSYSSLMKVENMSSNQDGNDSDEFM
log2 fold change [1]: 0.132 | log2 fold change [2]: 0 | log2 fold change [3]: -0.012 | log2 fold change [4]: -0.025 | log2 fold change [5]: 0.075 | log2 fold change [6]: 0.008 | log2 fold change [7]: 0.083 | log2 fold change [8]: -0.027 | log2 fold change [9]: -0.005 | log2 fold change [10]: 0.01 | log2 fold change [11]: -0.028 | log2 fold change [12]: -0.001 | log2 fold change [13]: -0.015 | log2 fold change [14]: 0.487 (active) | log2 fold change [15]: 0.011 | log2 fold change [16]: -0.062 | log2 fold change [17]: -0.021 | log2 fold change [18]: 0.065 | log2 fold change [19]: 0.008 | log2 fold change [20]: -0.095

CHAC2 (UniProt Q8WUX2)
log2 fold change [1]: 0.223 | log2 fold change [2]: 0.019 | log2 fold change [3]: 0.092 | log2 fold change [4]: 0.028 | log2 fold change [5]: 0.019 | log2 fold change [6]: 0.06 | log2 fold change [7]: 0.003 | log2 fold change [8]: -0.039 | log2 fold change [9]: -0.007 | log2 fold change [10]: 0 | log2 fold change [11]: 0.038 | log2 fold change [12]: -0.011 | log2 fold change [13]: 0.003 | log2 fold change [14]: 0.57 (active) | log2 fold change [15]: 0.038 | log2 fold change [16]: -0.161 | log2 fold change [17]: 0.015 | log2 fold change [18]: -0.01 | log2 fold change [19]: -0.018 | log2 fold change [20]: -0.198

CDK1 (UniProt P06493)
Chain of UniProt P06493 (P06493 whole entry, looked up): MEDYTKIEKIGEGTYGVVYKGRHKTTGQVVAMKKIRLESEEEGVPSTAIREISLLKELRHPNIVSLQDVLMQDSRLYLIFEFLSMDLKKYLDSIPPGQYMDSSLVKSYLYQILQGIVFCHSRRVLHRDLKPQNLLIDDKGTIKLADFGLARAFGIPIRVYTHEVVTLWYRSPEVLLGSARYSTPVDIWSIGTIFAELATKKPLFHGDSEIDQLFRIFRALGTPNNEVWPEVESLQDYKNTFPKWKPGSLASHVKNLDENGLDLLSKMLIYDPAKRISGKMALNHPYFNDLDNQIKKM
log2 fold change [1]: 0.036 | log2 fold change [2]: -0.032 | log2 fold change [3]: -0.017 | log2 fold change [4]: -0.035 | log2 fold change [5]: -0.021 | log2 fold change [6]: 0.011 | log2 fold change [7]: 0.036 | log2 fold change [8]: 0.002 | log2 fold change [9]: 0.328 (active) | log2 fold change [10]: -0.03 | log2 fold change [11]: -0.012 | log2 fold change [12]: -0.021 | log2 fold change [13]: -0.041 | log2 fold change [14]: -0.018 | log2 fold change [15]: 0.031 | log2 fold change [16]: -0.224 | log2 fold change [17]: 0.001 | log2 fold change [18]: 0.019 | log2 fold change [19]: -0.016 | log2 fold change [20]: -0.022

ATP13A1 (UniProt Q9HD20)
Chain of UniProt Q9HD20 (Q9HD20 whole entry, looked up): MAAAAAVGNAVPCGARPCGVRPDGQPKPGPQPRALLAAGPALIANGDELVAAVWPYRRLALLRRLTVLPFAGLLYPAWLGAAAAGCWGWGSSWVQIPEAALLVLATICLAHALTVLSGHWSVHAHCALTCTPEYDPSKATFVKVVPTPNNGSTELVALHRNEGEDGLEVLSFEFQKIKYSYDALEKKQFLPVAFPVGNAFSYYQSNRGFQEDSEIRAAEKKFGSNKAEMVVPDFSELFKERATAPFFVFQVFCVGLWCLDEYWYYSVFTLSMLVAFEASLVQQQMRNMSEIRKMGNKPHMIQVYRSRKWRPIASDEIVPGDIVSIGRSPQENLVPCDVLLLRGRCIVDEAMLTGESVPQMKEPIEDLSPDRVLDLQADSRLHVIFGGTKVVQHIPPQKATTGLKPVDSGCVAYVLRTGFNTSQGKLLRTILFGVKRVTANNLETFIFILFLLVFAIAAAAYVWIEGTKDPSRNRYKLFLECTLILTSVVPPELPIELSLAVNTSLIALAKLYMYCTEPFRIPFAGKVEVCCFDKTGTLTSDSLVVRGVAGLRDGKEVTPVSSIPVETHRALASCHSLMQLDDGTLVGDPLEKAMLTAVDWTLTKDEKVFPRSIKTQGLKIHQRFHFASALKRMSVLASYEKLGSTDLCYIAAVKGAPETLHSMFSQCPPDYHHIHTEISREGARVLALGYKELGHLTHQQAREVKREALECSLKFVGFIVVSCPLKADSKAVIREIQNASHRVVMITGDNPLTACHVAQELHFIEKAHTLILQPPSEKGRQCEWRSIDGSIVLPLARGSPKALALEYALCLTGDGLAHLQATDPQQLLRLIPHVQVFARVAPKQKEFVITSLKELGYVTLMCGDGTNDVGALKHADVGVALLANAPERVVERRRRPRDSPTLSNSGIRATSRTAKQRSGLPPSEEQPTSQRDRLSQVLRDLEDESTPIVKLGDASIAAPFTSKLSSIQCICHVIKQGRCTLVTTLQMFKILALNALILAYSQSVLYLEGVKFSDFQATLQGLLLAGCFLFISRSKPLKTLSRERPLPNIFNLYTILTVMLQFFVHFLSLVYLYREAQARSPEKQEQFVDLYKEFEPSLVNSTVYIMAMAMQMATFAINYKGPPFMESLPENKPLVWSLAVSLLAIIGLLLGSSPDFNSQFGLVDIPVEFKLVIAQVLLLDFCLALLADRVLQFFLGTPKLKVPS
log2 fold change [1]: 0.051 | log2 fold change [2]: 0.036 | log2 fold change [3]: -0.012 | log2 fold change [4]: 0.028 | log2 fold change [5]: -0.002 | log2 fold change [6]: -0.008 | log2 fold change [7]: -0.067 | log2 fold change [8]: 0.055 | log2 fold change [9]: 0.03 | log2 fold change [10]: 0.011 | log2 fold change [11]: -0.115 | log2 fold change [12]: -0.011 | log2 fold change [13]: 0.123 | log2 fold change [14]: 0.047 | log2 fold change [15]: -0.004 | log2 fold change [16]: -0.073 | log2 fold change [17]: 0.068 | log2 fold change [18]: -0.053 | log2 fold change [19]: -0.033 | log2 fold change [20]: 0.043
